These results are taken from the supplement of paper PMC10849652.

Holding throughout (assay): log2 fold change, soluble protein after heating vs DMSO (PISA); higher = thermal stabilisation; K562 cells, 10 uM, 30 min; active = over 0.2 and 3.5 SD of the protein, either way, in both replicates (recomputed)
Compound in one experiment: C#Cc1cccc(Nc2ncnc3cc(OCCOC)c(OCCOC)cc23)c1 [erlotinib]
Put shortly:
(§1)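 Quantification of soluble protein used TMTpro 16plex LC-MS/MS, with channel sums equalised. Samples were the supernatant after 21,000xg for 90 min of pooled aliquots from K562 cells (2×10^6 cells/mL) treated with 10 μM compound for 30 min, heated for 3 min over 48°C-58°C, and extracted in PBS with 0.5% NP-40 at 4°C. Values, from duplicates, describe thermal stability against control samples on a log2 fold-change scale.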

Compound in experiment [1]: C/C(=N\NC(=O)C1=CC(=CC=C1)S(=O)(=O)N2CCOCC2)/C3=C(C=CC(=C3)Cl)O
The method, boiled down: as §1

Compound in experiment [2]: C1=CC(=CC=C1C2=NC3=C(N2)C=C(C=C3)C(=O)N)OC4=CC=C(C=C4)Cl
Put shortly: as §1

Compound in experiment [3]: C1=CC2=C(C=CC(=C2)/C=C\3/C(=O)NC(=NCC4=CC=CS4)S3)N=C1
The method, boiled down:
as §1

Compound in experiment [4]: C1=CC2=NC=CN=C2C=C1/C=C/3\C(=O)NC(=O)S3
The method, boiled down: as §1

Compound in experiment [5]: C1=CC=C(C=C1)C2=NC(=C(N2)C3=CC=NC=C3)C4=CC(=C(C=C4)Cl)O
The method, boiled down:
as §1

Compound in experiment [6]: C1=CC=C2C(=C1)C3=NNC4=CC=CC(=C43)C2=O
The method, boiled down: as §1

Compound in experiment [7]: C1CCN(C1)C(=O)NC2=CC=CC(=C2)NC3=NC=C(C(=N3)NCCC4=CN=CN4)Br
The method, boiled down: as §1

Compound in experiment [8]: C1CN(CCC1(CC2=CC=C(C=C2)Cl)N)C3=NC=NC4=C3C=CN4
Put shortly: as §1

Compound in experiment [9]: C1=CC(=C(C=C1Cl)C2=NC3=NC=CN=C3C(=N2)NC4=CC=NC=C4)F
Put shortly:
as §1

About 7,900 targets were measured; listed, in parts, are those with a hit and a random draw of the rest. About 0.6% of all pairs of compound and target were hits. A number with no mark means an inactive call.

UniProt Q629K1, sequence (Q629K1 whole entry, looked up): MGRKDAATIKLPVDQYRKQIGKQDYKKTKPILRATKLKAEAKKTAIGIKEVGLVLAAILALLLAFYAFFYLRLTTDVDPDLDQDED
UniProt Q9HCN3, sequence (Q9HCN3 whole entry, looked up): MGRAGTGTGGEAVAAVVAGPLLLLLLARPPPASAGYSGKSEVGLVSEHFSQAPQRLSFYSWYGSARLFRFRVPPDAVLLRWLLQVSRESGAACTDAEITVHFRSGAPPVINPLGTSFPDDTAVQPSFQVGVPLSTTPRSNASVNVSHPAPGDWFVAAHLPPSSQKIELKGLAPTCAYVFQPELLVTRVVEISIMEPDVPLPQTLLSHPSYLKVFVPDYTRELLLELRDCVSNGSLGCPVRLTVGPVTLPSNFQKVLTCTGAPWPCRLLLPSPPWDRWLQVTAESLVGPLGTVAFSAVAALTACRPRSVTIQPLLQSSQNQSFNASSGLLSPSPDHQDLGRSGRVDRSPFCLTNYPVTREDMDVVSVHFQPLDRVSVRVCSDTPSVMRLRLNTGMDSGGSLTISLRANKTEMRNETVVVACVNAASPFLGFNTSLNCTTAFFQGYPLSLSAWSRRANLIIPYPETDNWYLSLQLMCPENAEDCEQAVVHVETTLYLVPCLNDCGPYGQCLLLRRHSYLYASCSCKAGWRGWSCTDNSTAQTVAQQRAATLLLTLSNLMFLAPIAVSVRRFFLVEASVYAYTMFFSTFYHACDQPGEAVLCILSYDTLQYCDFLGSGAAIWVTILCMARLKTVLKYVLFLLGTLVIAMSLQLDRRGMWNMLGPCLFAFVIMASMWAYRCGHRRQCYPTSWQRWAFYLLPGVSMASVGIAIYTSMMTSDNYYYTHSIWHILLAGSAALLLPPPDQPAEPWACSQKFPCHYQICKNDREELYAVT
UniProt Q8IWA0, sequence (Q8IWA0 whole entry, looked up): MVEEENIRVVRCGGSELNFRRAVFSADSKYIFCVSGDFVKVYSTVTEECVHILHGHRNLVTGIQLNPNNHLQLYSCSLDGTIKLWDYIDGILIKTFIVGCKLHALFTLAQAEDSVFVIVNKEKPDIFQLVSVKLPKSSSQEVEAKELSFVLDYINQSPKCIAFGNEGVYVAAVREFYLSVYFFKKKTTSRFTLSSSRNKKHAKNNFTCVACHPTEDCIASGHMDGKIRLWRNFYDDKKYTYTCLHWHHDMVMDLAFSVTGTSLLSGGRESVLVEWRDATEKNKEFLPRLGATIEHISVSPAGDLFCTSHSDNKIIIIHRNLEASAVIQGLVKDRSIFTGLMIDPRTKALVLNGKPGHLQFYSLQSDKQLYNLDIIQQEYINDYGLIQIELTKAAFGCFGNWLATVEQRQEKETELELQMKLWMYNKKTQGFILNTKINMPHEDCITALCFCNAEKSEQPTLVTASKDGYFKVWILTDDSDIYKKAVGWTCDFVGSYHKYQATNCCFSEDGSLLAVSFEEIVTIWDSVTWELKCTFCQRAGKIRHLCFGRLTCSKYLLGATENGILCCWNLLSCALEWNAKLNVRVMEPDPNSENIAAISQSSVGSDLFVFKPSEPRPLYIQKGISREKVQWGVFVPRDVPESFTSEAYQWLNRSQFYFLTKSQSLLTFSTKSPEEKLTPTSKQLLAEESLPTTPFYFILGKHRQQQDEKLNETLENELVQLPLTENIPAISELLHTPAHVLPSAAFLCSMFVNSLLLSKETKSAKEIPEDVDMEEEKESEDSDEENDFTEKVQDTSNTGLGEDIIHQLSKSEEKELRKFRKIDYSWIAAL
UniProt Q9NX01, sequence (Q9NX01 whole entry, looked up): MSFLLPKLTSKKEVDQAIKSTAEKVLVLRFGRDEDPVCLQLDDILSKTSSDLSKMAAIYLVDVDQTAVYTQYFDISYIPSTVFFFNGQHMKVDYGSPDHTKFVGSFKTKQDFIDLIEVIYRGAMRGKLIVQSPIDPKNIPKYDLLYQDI
UniProt Q86TN4, sequence (Q86TN4 whole entry, looked up): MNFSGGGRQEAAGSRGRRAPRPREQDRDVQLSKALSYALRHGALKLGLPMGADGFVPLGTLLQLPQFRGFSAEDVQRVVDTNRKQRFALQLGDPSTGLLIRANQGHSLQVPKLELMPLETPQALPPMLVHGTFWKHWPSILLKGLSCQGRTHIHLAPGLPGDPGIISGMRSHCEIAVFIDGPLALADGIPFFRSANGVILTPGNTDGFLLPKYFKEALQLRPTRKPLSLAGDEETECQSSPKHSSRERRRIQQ
UniProt Q86UV5, sequence (Q86UV5 whole entry, looked up): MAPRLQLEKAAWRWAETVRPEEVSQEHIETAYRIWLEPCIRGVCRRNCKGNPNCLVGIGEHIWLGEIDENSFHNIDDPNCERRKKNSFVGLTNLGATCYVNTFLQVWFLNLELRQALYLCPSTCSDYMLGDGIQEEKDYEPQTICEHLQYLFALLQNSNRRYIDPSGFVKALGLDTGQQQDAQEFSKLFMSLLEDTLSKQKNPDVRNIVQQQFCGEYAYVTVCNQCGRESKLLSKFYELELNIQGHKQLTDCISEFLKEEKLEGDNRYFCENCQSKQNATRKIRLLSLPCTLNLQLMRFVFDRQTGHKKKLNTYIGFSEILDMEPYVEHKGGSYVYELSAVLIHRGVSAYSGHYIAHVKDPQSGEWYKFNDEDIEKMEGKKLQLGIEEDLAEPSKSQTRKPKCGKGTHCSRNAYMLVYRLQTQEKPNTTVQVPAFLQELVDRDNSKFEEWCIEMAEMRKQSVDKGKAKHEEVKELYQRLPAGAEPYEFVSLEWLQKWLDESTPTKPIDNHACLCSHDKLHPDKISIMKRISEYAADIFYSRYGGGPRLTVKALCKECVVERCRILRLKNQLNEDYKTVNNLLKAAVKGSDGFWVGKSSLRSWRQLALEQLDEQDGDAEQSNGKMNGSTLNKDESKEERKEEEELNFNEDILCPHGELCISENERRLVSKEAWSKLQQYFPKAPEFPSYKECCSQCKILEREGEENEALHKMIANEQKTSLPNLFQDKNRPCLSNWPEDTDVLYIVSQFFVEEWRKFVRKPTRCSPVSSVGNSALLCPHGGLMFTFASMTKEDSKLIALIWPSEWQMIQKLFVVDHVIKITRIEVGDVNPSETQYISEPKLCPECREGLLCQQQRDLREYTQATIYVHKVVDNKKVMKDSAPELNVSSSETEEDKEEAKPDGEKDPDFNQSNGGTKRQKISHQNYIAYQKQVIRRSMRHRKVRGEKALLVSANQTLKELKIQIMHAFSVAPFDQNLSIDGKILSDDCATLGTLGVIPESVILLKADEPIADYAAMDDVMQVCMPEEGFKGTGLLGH
UniProt Q16881, sequence (Q16881 whole entry, looked up): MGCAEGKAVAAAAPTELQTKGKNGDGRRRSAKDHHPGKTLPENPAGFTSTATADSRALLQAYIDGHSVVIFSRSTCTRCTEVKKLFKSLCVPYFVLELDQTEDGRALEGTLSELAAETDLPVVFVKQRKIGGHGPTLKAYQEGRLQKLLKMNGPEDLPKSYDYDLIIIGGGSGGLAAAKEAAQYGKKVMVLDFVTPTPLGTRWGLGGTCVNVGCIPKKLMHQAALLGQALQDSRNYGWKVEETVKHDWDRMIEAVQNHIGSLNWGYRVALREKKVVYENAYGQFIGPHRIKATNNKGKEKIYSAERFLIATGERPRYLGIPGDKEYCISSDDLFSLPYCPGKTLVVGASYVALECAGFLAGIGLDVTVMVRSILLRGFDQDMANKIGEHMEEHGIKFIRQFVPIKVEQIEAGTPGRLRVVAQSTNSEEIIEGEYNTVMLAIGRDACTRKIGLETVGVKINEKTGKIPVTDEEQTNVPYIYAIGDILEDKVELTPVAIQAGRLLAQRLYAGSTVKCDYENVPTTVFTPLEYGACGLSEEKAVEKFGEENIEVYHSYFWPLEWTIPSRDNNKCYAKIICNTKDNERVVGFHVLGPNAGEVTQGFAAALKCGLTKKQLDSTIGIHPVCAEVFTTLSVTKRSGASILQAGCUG
UniProt O95857, sequence (O95857 whole entry, looked up): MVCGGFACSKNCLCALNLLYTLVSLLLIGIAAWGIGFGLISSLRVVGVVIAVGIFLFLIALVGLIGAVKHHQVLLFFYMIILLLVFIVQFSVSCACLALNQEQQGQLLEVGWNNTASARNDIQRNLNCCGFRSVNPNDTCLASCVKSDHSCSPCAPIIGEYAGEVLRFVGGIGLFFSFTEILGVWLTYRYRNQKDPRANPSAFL
UniProt P51668, sequence (P51668 whole entry, looked up): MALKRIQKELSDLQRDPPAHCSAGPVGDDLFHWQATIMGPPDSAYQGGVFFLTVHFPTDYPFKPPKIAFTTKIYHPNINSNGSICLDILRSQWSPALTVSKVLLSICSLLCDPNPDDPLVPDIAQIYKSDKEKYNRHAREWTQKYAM
UniProt P36406, sequence (P36406 whole entry, looked up): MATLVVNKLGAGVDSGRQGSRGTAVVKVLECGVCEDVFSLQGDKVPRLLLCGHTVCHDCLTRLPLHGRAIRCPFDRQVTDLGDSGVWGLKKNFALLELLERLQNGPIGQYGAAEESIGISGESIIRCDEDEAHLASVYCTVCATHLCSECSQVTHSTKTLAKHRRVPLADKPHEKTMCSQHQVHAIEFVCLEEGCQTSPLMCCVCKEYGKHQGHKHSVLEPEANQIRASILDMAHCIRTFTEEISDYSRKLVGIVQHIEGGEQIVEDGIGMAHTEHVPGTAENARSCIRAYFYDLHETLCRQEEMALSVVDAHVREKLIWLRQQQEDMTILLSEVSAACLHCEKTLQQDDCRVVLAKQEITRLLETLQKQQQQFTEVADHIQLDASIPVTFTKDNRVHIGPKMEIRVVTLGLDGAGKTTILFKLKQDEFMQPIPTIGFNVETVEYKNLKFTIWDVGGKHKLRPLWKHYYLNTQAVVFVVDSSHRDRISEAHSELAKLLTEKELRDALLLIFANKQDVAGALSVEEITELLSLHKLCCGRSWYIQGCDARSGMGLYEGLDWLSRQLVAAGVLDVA
UniProt A6NIH7, sequence (A6NIH7 whole entry, looked up): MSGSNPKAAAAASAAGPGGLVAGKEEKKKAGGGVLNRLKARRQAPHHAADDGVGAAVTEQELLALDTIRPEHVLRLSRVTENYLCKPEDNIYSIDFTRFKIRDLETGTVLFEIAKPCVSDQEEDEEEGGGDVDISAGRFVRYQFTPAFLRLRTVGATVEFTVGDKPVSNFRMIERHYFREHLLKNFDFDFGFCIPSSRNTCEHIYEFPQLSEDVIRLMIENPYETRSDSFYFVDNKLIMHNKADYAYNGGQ

As to UBE2D1 (UniProt P51668), the log2 fold change with erlotinib is 0.098; in [1] it was 0.071; in experiment [2] it was 0.068; in experiment [3], 0.057; in experiment [4], 0.023; in [5], 0.01. Also, the log2 fold change was -0.096 in experiment [6], 0.022 in experiment [7] and -0.162 in experiment [8].

For WARS1 (UniProt G3V5U1), the log2 fold change is -0.233 in experiment [9] and 0.187 in [4].

As for U2AF1L5 (UniProt P0DN76), the log2 fold change is 1.29 (active) with erlotinib; 0.031 in experiment [1]; 0.022 in experiment [2]; -0.159 in [3]; 0.096 in [4]; -0.005 in experiment [6]. Besides, the log2 fold change was 0.153 in experiment [7] and -0.207 in [8].

On to TMEM8A (UniProt Q9HCN3), for which the log2 fold change was 0.046 with erlotinib; -0.001 in experiment [2]; 0.02 in experiment [4]; 0.124 in experiment [5]; -0.014 in [7]; 0.011 in experiment [8].

As to TUBA4A (UniProt C9JJQ8), the log2 fold change in experiment [4] was 0.004; in experiment [7] it was 0.142; in [8], -0.036.

Regarding TSPAN13 (UniProt O95857), the log2 fold change in the experiment with erlotinib is 0.017; in experiment [9], -0.058; in [2] it was 0.061; in experiment [4], 0.075; in experiment [5], -0.02; in experiment [7], 0.065. In addition, the log2 fold change in experiment [8] was 0.143.

Turning to TRIQK (UniProt Q629K1), the log2 fold change in experiment [9] was -0.023; in experiment [4] it was 0.046; in experiment [5], -0.077; in experiment [7] it was -0.003; in experiment [8], 0.097.

In the case of WDR75 (UniProt Q8IWA0), the log2 fold change is -0.256 in experiment [1]; -0.592 in experiment [9]; 0.306 in experiment [3]; 0.091 in experiment [4]; -0.063 in [5]; 0.042 in [6]. For the same target, the values for the log2 fold change in [7] and in experiment [8] were -0.193 and 0.021, respectively.

Turning to USP48 (UniProt Q86UV5), the log2 fold change in the experiment with erlotinib was 0.228; in experiment [2], -0.112; in experiment [4] it was 0.007.

For the target WARS1 (UniProt G3V339), the log2 fold change in experiment [9] was -0.023.

For TRPT1 isoform 4 (UniProt Q86TN4), the log2 fold change with erlotinib is 0.021; in experiment [1] it was 0.065; in experiment [2] it was -0.08; in [3], 0.021; in experiment [5], 0.043; in [6], -0.062.

For the target WARS1 (UniProt G3V227), the log2 fold change in [1] is -0.08; in [9] it was 0.018; in experiment [3] it was -0.159; in experiment [4] it was 0.093; in experiment [6], -0.178; in experiment [7] it was 0.098. Further, in experiment [8], the log2 fold change is -0.089.

Turning to TXNL4B (UniProt Q9NX01), the log2 fold change with erlotinib is 0.018; in experiment [1], 0.007; in experiment [2], -0.001; in [3], 0.088; in experiment [4], 0.221; in experiment [5] it was 0.008. For the same target, the figures for the log2 fold change in experiment [6], in experiment [7] and in experiment [8] were 0.041, -0.005 and -0.016, respectively.

Turning to TUT4 (UniProt Q5TAX3), the log2 fold change in the experiment with erlotinib is 0.077; in experiment [9], -0.231; in experiment [2], 0.005; in experiment [4], -0.011; in [5] it was 0.08; in [7], -0.015. For the same target, the log2 fold change in experiment [8] is -0.129.

Take TOM1L2 (UniProt Q6ZVM7): the log2 fold change with erlotinib was -0.048; in experiment [1], 0.06; in experiment [9], 0.043; in experiment [2] it was 0.013; in [3] it was 0.025; in experiment [6] it was -0.026.

In the case of TXNRD1 isoform 7 (UniProt Q16881), the log2 fold change was 0.107 in the experiment with erlotinib, 0.1 in [9], -0.193 in [2] and 0.199 in [4].

Take TRIM23 (UniProt P36406): the log2 fold change with erlotinib is 0.006; in [2], 0.075; in [4], -0.096; in experiment [5] it was 0.061; in [7] it was -0.202; in experiment [8], 0.161.

Consider UNC119B (UniProt A6NIH7), for which the log2 fold change is 0 with erlotinib; 0.124 in experiment [1]; 0.316 in experiment [2]; 0.031 in experiment [3]; 0.001 in experiment [4]; 0.472 (active) in experiment [5]. Moreover, the log2 fold change in [6] was 0.005; in experiment [7], -0.012; in experiment [8], 0.454 (active).

Take XAB2 (UniProt Q9HCS7): the results for the log2 fold change in [9] and in experiment [5] were -0.223 and 0.075, respectively.

Take TVP23C (UniProt Q96ET8): the log2 fold change in the experiment with erlotinib is -0.025; in experiment [1], 0.053; in experiment [2] it was -0.021; in [3], 0.062; in [6], -0.098; in experiment [7], 0.066. Besides, in experiment [8], the log2 fold change was -0.031.

Turning to TTC26, the log2 fold change in experiment [4] was 0.001; in experiment [5] it was -0.005; in experiment [7] it was 0.09; in experiment [8] it was -0.062.
